Sampled rows, rich in hits. Any-hit rate of the full collection: about 1.4%.
AmpC inh no detg = AmpC beta-lactamase inhibition without detergent | AmpC nitrocefin hydrolysis, absorbance 480 nm, 0.0001% Triton | P00811 | Potency, µM (top dose mostly 57.1 µM), usual class: inhibitors | AID 485341 | 330,000 tested, 0.52% active; note: nearly all actives have a fitted effect of over 20% in size
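AmpC (5.3 nM in the dispensed reagent) in 20 mM phosphate pH 7.0 with 0.01% (detergent screen) or 0.0001% Triton X-100 was preincubated with compounds for 15 min at room temperature. Nitrocefin was then added from an 800 uM solution, and hydrolysis was followed at 480 nm.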
RE007 growth inh = less growth of the S. pombe RE007 Vpr strain; Potency, µM (top dose mostly 92.2 µM), usual class: inhibitors; S. pombe RE007 Vpr strain, BacTiter-Glo ATP luminescence, 24 h; 360,000 tested, 0.21% active; active = well fitted falling curve with a large enough effect; inconclusive = small, poorly fitted or top-dose-only effect; inactive = no such curve, though single readings can be large or run the other way; note: nearly all actives have a fitted effect of over 50% in size
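Fission yeast strain RE007, carrying one chromosomally integrated HIV-1 vpr copy, was seeded at OD 0.01 in PMG+AL medium with 23 nL pinned compound. After 24 h at 30 °C and 99% humidity, viability was read by BacTiter-Glo luminescence.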
AmpC inh detg = inhibitors of E. coli AmpC beta-lactamase with detergent | P00811 | AID 485294 | 370,000 tested, 0.041% active | AmpC hydrolysis of nitrocefin, absorbance 480 nm, 0.01% Triton | Potency, µM (top dose mostly 114 µM), hits mostly inhibitors; note: nearly all actives have a fitted effect of over 25% in size
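20 mM phosphate pH 7.0 + 0.01% (detergent screen) or 0.0001% Triton X-100; 5.3 nM AmpC reagent; cpd preinc 15 min RT; nitrocefin (800 uM stock) to start; A480 q20 s × 4 min; Activity was normalised to no-enzyme and no-compound control wells.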
LmPK inh = blocks Leishmania mexicana pyruvate kinase activity; purified LmPK, Kinase-Glo ATP luminescence, 1 h; 290,000 tested, 0.37% active; Potency, µM (highest dose often 57.5 µM), hits mostly inhibitors; AID 1721; Q27686
Target sequence (Q27686 whole entry, looked up): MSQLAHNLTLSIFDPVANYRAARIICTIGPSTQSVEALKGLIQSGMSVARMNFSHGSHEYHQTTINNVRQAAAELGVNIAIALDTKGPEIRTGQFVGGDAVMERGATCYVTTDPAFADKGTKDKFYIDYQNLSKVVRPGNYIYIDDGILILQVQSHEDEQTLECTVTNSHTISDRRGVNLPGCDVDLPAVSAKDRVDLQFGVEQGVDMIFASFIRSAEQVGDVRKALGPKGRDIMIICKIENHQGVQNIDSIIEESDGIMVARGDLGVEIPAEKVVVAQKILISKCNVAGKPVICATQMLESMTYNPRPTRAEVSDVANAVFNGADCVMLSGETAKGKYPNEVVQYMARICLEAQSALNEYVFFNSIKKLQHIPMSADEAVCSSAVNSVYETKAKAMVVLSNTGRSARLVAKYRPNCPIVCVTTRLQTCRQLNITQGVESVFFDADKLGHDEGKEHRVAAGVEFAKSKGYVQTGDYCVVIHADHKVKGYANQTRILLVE
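Purified LmPK (0.1 nM) converted ADP (0.1 mM) to ATP with PEP (0.5 mM) in imidazole buffer pH 7.2 with KCl and MgCl2, 1 h at room temperature. ATP was read by Kinase-Glo luminescence; data normalized to uninhibited and no-enzyme controls.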
TbPYK inhibitor = inhibitors of Trypanosoma brucei pyruvate kinase; 410,000 tested, 0.12% active; TbPYK enzyme, Kinase-Glo Plus ATP luminescence, 45 min; Q57TT1; Potency, µM (titrated, usually from 76.8 µM), actives largely listed as inhibitors; note: nearly all actives have a fitted effect of over 50% in size
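Enzyme and substrate buffer are dispensed first and compound is pin-transferred. ADP at 130 uM final then starts the reaction, which runs 45 min at room temperature. Detection reagent is added for 10 min before luminescence is imaged.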
Giardia FBPA inh-1 = inhibitors of Giardia lamblia fructose-1,6-bisphosphate aldolase; A8B2U2; Potency, µM (titrated, usually from 59.6 µM), hits mostly inhibitors; 290,000 tested, 0.71% active; AID 2451; purified Giardia FBPA; note: nearly all actives have a fitted effect of over 55% in size
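Giardia FBPA (40 nM reagent) was preincubated 10 min at RT with compound (up to 57.5 uM final), then substrate plus GAPDH/TPI/NAD/arsenate coupling system with diaphorase/resazurin was added; resorufin fluorescence (525/598 nm) was read after 20 min.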
Giardia growth = blocks growth of Giardia lamblia trophozoites; shares compounds with Giardia FBPA inh-1; 1,500 tested, 5% active; Giardia lamblia trophozoite growth inhibition; Potency, µM (highest dose often 57.5 µM), most hits filed as inhibitors;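 note: trophozoites exposed to compound for 48 h at 37 °C; nearly all actives have a fitted effect of over 70% in size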
Mammal cell tox = counter-screen for Giardia aldolase inhibitors: mammalian cell toxicity; shares compounds with Giardia FBPA inh-1; 1,500 tested, 4% active; Potency, µM (doses to about 57.5 µM), most hits filed as inhibitors; mammalian cell viability counter-screen, qHTS;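 note: Chinese hamster ovary cells used as mammalian cytotoxicity surrogate; viability measured as cellular ATP by luminescence; compound exposure lasted 48 h before reading; nearly all actives have a fitted effect of over 60% in size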
Giardia FBPA inh-2 = confirmation of Giardia fructose-bisphosphate aldolase inhibitors. shares compounds with Giardia FBPA inh-1. purified Giardia aldolase enzyme activity, qHTS. Potency, µM (doses to about 57.5 µM), hits mostly inhibitors. 1,500 tested, 5% active; note: nearly all actives have a fitted effect of over 45% in size
Rabbit aldolase = selectivity test for Giardia aldolase inhibitors: rabbit aldolase; shares compounds with Giardia FBPA inh-1; Rabbit muscle FBPA enzyme inhibition, selectivity counter-screen; Potency, µM (titrated, usually from 57.5 µM), usual class: inhibitors; 1,500 tested, 4% active; AID 2794; note: nearly all actives have a fitted effect of over 60% in size
GAPDH coupling = counter-screen for Giardia aldolase inhibitors: GAPDH coupling enzyme; shares compounds with Giardia FBPA inh-1; GAPDH coupling enzyme counterscreen, biochemical, qHTS; Potency, µM (titrated, usually from 57.5 µM), hits mostly inhibitors; 1,500 tested, 6% active; AID 2795; note: nearly all actives have a fitted effect of over 55% in size
Of the large screens only hits and unclear results are named; the others gave an inactive call (follow-up assays come after a bar, where shown); [ ] = another dose, or the depositor's remark. Unless noted, calls come from the whole dose curve; as a rule, active = well fitted curve in the direction sought with a large enough effect; inconclusive = small, poorly fitted or top-dose-only effect, or another doubt; inactive = no such curve, though single readings can be large; an effect the other way counts as inactive or inconclusive.

COc1ccccc1CN1CCN(Cc2ccco2)CC1	Giardia FBPA inh-1 15.8µM | Giardia growth inactive[10.4 µM] | Mammal cell tox inactive | Giardia FBPA inh-2 inactive | Rabbit aldolase inactive | GAPDH coupling inactive
CCc1cccc(C)c1NC(=O)CSc1nc2ccccc2nc1Cc1ccccc1	none (no result: AmpC inh no detg, RE007 growth inh, LmPK inh, Giardia FBPA inh-1)
c1ccc(N2CCN(c3nc4cc5c(cc4s3)OCCO5)CC2)cc1	none
Cc1c(CCO)c(=O)n2c([nH]c3ccccc32)c1C#N	Giardia FBPA inh-1 25µM | Giardia growth inactive | Mammal cell tox inactive | Giardia FBPA inh-2 inactive | Rabbit aldolase inactive | GAPDH coupling inactive
Cn1c(SCC(=O)Nc2cccc(F)c2)nnc1-c1cccnc1	none
Cc1ccc(-c2nc3cc(Cl)ccc3o2)cc1	LmPK inh inconclusive
CCOC(=O)CN1C(=O)/C(=C2\SC(=S)N(NC(=O)c3cccnc3)C2=O)c2ccccc21	Giardia FBPA inh-1 14.1µM | Giardia growth 6.31µM | Mammal cell tox inactive | Giardia FBPA inh-2 inactive | Rabbit aldolase inactive | GAPDH coupling inconclusive
CCOc1cc(C(=O)NC(=S)Nn2cnnc2)cc(OCC)c1OCC	Giardia FBPA inh-1 16µM | Giardia growth inconclusive | Mammal cell tox inactive | Giardia FBPA inh-2 inactive | Rabbit aldolase inactive | GAPDH coupling inactive
COC(=O)c1cc(OC)c(OC)cc1NC(=S)NC(=O)c1ccco1	Giardia FBPA inh-1 13µM | Giardia growth inactive | Mammal cell tox inactive | Giardia FBPA inh-2 inactive | Rabbit aldolase inactive | GAPDH coupling inactive
CCOC(=O)c1ccc(NC(=O)CN2c3ccccc3S(=O)(=O)c3ccccc32)cc1	none (no result: AmpC inh no detg, RE007 growth inh, LmPK inh, Giardia FBPA inh-1)
N#Cc1ccsc1NC(=O)c1ccccn1	Giardia FBPA inh-1 20µM | Giardia growth 10µM | Mammal cell tox inactive | Giardia FBPA inh-2 inactive | Rabbit aldolase inactive | GAPDH coupling inactive
Cc1ccccc1-n1nc(CO)c(C(=O)NCC(c2ccccc2)c2ccccc2)n1	none (no result: AmpC inh no detg, RE007 growth inh, LmPK inh, Giardia FBPA inh-1)
O=[N+]([O-])c1cc(C(F)(F)F)cc([N+](=O)[O-])c1Sc1n[nH]c(C(F)(F)F)n1	TbPYK inhibitor inconclusive, Giardia FBPA inh-1 18µM | Giardia growth inconclusive | Mammal cell tox inactive | Giardia FBPA inh-2 inactive | Rabbit aldolase inactive | GAPDH coupling inactive
Cc1ccc(C)c(NNC(N)=S)c1	RE007 growth inh inconclusive, Giardia FBPA inh-1 inconclusive
O=C1CC(c2cccc(O)c2)c2c(nc(SCc3ccccc3F)[nH]c2=O)N1 (stereo not drawn)	none (no result: AmpC inh no detg, RE007 growth inh, LmPK inh, Giardia FBPA inh-1)
CCc1ccc(CN(Cc2ccco2)c2cnc(S(C)(=O)=O)nc2C(=O)Nc2cccc(C)c2)cc1	none (no result: AmpC inh no detg, RE007 growth inh, LmPK inh, Giardia FBPA inh-1)
N#CC1=C(N)Oc2c(O)cc3ccccc3c2C1c1ccsc1 (stereo not drawn)	Giardia FBPA inh-1 18µM | Giardia growth inactive[10.4 µM] | Mammal cell tox inactive | Giardia FBPA inh-2 inconclusive | Rabbit aldolase inconclusive | GAPDH coupling inconclusive
O=S(=O)(NCC(c1ccco1)N1CCN(c2ccc(F)cc2)CC1)c1cc(F)ccc1F (stereo not drawn)	none (no result: AmpC inh no detg, RE007 growth inh, LmPK inh, Giardia FBPA inh-1)
CCOC(=O)c1ccc(COC(=O)c2ccc3c(c2)-c2ccccc2C3=O)cc1	none
O=C(CN1CCOCC1)N1CCCc2ccccc21	Giardia FBPA inh-1 13µM | Giardia growth inconclusive | Mammal cell tox inactive | Giardia FBPA inh-2 inactive | Rabbit aldolase inactive | GAPDH coupling inactive
CCOCCCn1c(=O)c2ccccc2n2c(=S)[nH]nc12	Giardia FBPA inh-1 12.6µM | Giardia growth inactive | Mammal cell tox inactive | Giardia FBPA inh-2 inactive | Rabbit aldolase inactive | GAPDH coupling inactive
COc1cccc(CNC(=O)Cn2ncc3c4ccccc4n(C)c3c2=O)c1	none (no result: AmpC inh no detg, RE007 growth inh, LmPK inh, Giardia FBPA inh-1)
CN1C(=O)/C(=C2\SC(=S)N(CCCCCC(=O)O)C2=O)c2ccccc21	none
CCC1CCCCN1C(=O)CSc1nc(-c2ccc(OC)cc2)cc(C(F)(F)F)n1 (stereo not drawn)	none (no result: AmpC inh no detg, RE007 growth inh, LmPK inh, Giardia FBPA inh-1)

Assay outcomes: PubChem BioAssay, National Center for Advancing Translational Sciences (NCATS)
